The supplement of paper PMC11417369
Whole data set: some 25,000 sequences, median “ln(normalized median fluorescence intensity)” near 9.7, cut for the highest 2% near 11. For the sample, the highest values were picked, then their nearest neighbours and some sequences at random.

tested on: PfAP2-HC AP2 domain (GST-tagged); assay: gcPBM binding intensity (ln(normalized median fluorescence intensity)); higher = stronger DNA binding
Method in brief: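 An Agilent 4 × 180k array carrying primer-extended double-stranded 36-bp intergenic genomic probes and negative controls received GST-tagged P. falciparum DNA-binding domains expressed in E. coli, about 25 μg on average, for 1 h. The binding buffer contained 1× PBS, 1% milk, 0.2 mg/ml BSA, 0.5% salmon testes DNA and 0.03% Triton X-100. Binding intensity is the top Masliner-normalised natural-log median intensity across replicate spots of either probe orientation, read after Alexa488 anti-GST antibody staining and a 488 nm scan.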

Sequence	gcPBM binding intensity (ln)
TATAAACACCCATATAAACACACATATAAACCAACA [CACACA_site8790]	10
ATAGACAGCGCACAAACACACAAACACAGACCCCCA [CACACA_site4409]	10.2
TATATACACGCACATACACACAAATAAAAAAACACC [CACACA_site7578]	10.2
TGTACGTTTTTTAACACACACACAAAAAAAAAAAAA [CACACA_site6006]	9.84
CTATTTCATAAACACACACACACAAACAAACATATA [CACACA_site8234]	11.5
TACTTTTTTCCTATTATGTTTCTTATTTTTATAAAT [XGTACX_negctrl_site561]	9.78
ATATTAAACAGACACACACACATATATTTATTTATA [CACACA_site7564]	10.4
TTTTTTTTTTTTTTTGCACACACATTGAATTATTAT [CACACA_site198]	9.96
CATATACAGAAACACACACACACATAAATAAATATA [CACACA_site1343]	11
ATGTACTATGATAATGCATGCAATAATACATTTTTA [TGCATGCA_site318]	9.6
ATAAATAAAAAACACACACACACACCCAAAAAAAAA [CACACA_site2624]	10.7
AATAGCTAGCTGTGCACACAAACATATTTTCCAAAT [CACACA_site880]	9.91
AATAGTAAAAGATATACACACACCAAAAAATATAAT [CACACA_site5293]	10.3
ATTTAATACAAATACACACACAAATAAATACAGATA [CACACA_site5956]	10.2
TTACAAATATTATAAAGTACAAACCAGTAGATTTTG [XGTACX_site2272]	9.63
ATAAACATATCAATATGTACATATTTTTGTTTGTAT [XGTACX_site7018]	9.77
TATACAGACAGACACACACACATATATAAATATGTA [CACACA_site6912]	10.6
TATACAGATGGACACACACACATAAATAAATATATA [CACACA_site4863]	10.4
AATTAACAAAAACACACACACACACCCACAAAAAAA [CACACA_site517]	11.4
CAAAAAATGAAACACACACACACACCCATAAATAAA [CACACA_site1231]	10.8

Sequence	gcPBM binding intensity (ln)
AAGAAATATTTATACACACACACAAACATATATATA [CACACA_site1912]	10.5
AAGGCAAACAAACACACACACATATATACATATATA [CACACA_site2122]	10.4
ATCTTATATTATCACACACACACGCACAAAACAGAA [CACACA_site1463]	10.3
GGCATACACAGACACACACACACACCCACATATATA [CACACA_site591]	11.2
AAAAAAAATAATTTGCGTACATAAAAATTTATAGGA [XGTACX_site3016]	9.58
TTATACGATAATATGACACACAATACAAAAATGTAA [CACACA_site1918]	9.86
CACCCATAGAAACACACACACGCATAAAAAAAAAAA [CACACA_site1513]	10.7
TTATAAATAAAAAATACACACATATATATATATATA [CACACA_site207]	9.57
AAAAAAAAAAAAAAAACACACACATATATATATATA [CACACA_site8571]	9.9
ACGATATTTTTGGTGACACACATATATATATATATA [CACACA_site126]	9.8
CATATATACCTATATACACACATATAGATTTATATA [CACACA_site6451]	9.78
AACTTGTATATATACACACACACACTATCTTTTTTT [CACACA_site8601]	10.9
GATATGTTTTCCTAGGTTCATGATGATAGGTAGTTT [XGTACX_negctrl_site217]	9.83
CATACATACAAACACACACACATATATATACATACA [CACACA_site852]	11.4
AAAAAATATAAAAAAACACACAAAAAAAAAAAAAAA [CACACA_site1382]	9.71
TATAAATACAGATACACACACACACCGATATATATA [CACACA_site5271]	10.4
TATTAATACAGACACACACACACACCCAATAAAATA [CACACA_site243]	10.8
ATTAAATGATCAAGGTGTACATTAACAAGAACTATA [XGTACX_site7022]	9.72
TATATACACAGACACACACACACATACACGCACATA [CACACA_site6909]	10.5
AAAATACACGCATACACACACACACCCACCCATATA [CACACA_site639]	11.5

Sequence	gcPBM binding intensity (ln)
TTTTTGTTACCTATTGTGCACTTCATATAAATTAAA	9.74
AAAAAAAAAAAAAAAAGTACAAATTTAAAAATGTGT [XGTACX_site112]	9.44
ATCATTTGCTCACGCACACACACATAAAAAGAAAAA [CACACA_site4349]	10.2
AAAATTTATGGAAGGTGTACTGTTAATTATGTATAT [XGTACX_site6446]	9.74
AATAAATATATATACACACCCATATATATATATATA [CACACA_site2595]	9.63
ATAAAATGCGCAAACACACACAAAAAAAAGATATAT [CACACA_site6875]	10.2
GTACCTATTTCATACACACACACACCCAAACAAACA [CACACA_site976]	10.5
CACACTTTATAATGTTGTACGATACATTATACCAAA [XGTACX_site941]	9.67
ATAAAATTTATATAAGCACACAAATATATATTTATA [CACACA_site9083]	9.7
AATATTAAAAACAAAACACACAAAAAAAAATAAACT [CACACA_site6470]	10.2
TTTTTAATTAACTTTGTAAACTTATATATATATATA [TGCATGCA_negctrl_site311]	9.6
CATATTCCCCCCCACACACACACACCCATACATACC [CACACA_site2303]	10.6
CAAAAGGATAGGCACACACACACACCGATATATATA [CACACA_site8685]	10.7
TAAAAATTGAAGCACACACACAAAAGAAATACAATA [CACACA_site1113]	10.9
CACACCCACCAACACACACACACACCCACCCATATA [CACACA_site366]	11
TTTTTAAATATAAACAAAAAAAAAAAATATATCAAT [XGTACX_negctrl_site328]	9.43
ACATAAATATATGACACACACACATATTATATATAT [CACACA_site3065]	11.1
GAATAATATGGACATACACACATATACATACATATA [CACACA_site2114]	10.1
